We go through 15 sequences from the OligoGym collection.
Also: reference of the scale not given here.

The target in one assay is ARHGEF15. The assay is described as follows: pooled miR-30 sensor sort-seq; sequence = guide strand. The following applies: shRNA.
Sequence TAACTCAGTCAGCTCTCCCTGG showed a sensor-assay potency score (higher = more potent) of -0.77.

For TTGCGCTCAGCAGTGGAGCGGT, the sensor-assay potency score (higher = more potent) is -0.34.

Sequence TTTCGGGGTAGTTCTTGTGGAG returned a sensor-assay potency score (higher = more potent) of -0.734.

The sequence TTGCTAGAAACCGCTCGCTGAC yielded a sensor-assay potency score (higher = more potent) of -1.26.

As to TTGCACAGCCGGAAGCTCCTGC, the sensor-assay potency score (higher = more potent) was -0.0952.

In the case of TTGGAGTAGTCGGTGGGTGGGG, the sensor-assay potency score (higher = more potent) is -0.515.

The sequence ACATAATCCACATACACCGAGA showed a sensor-assay potency score (higher = more potent) of -1.37.

Turning to TATTCTGAGGAGCTTCATCAGG, the sensor-assay potency score (higher = more potent) was -0.865.

TTGTGGAGAGGAGCCATTGTGG had a sensor-assay potency score (higher = more potent) of -1.62.

TAGGATGTGAGGACAACGGCAG: the sensor-assay potency score (higher = more potent) was 0.25.

On to TGATCTTGCTGACAGCACCCAG, for which the sensor-assay potency score (higher = more potent) was -1.42.

As to TTGCTGGAGGAGTATTCTGAGG, the sensor-assay potency score (higher = more potent) is -1.94.

For another assay, the target named is ARIH1. Described as above. The following applies: shRNA.
On to TTTAATTGCATGAGCACTCTAG, for which the sensor-assay potency score (higher = more potent) is -0.104.

As to TTAGGGTAGTTCAAGTAGCAGA, the sensor-assay potency score (higher = more potent) is -0.412.

On to TACTTTCTGCTTTATATCCTGC, for which the sensor-assay potency score (higher = more potent) was determined as 0.014.
